Assay results reported in PubChem BioAssay (NCATS).
Inconclusive results are not listed. Active and inactive are the calls of the source. Calls come from the whole dose curve; as a rule, active = well fitted inhibition curve with a large enough effect; inconclusive = small, poorly fitted or top-dose-only effect; inactive = flat fitted curve, though single readings scatter.

Experiment: qHTS for differential inhibitors of proliferation of Plasmodium falciparum line Dd2 (AID 1882); note: nearly all actives have a fitted effect of over 65% in size
Conditions: Potency: Plasmodium falciparum Dd2 proliferation inhibition; series mostly up to 28.7 µM; activity change, negative = inhibition: at the top concentration
Excerpt: NIH Molecular Libraries Probe Production Network [MLPCN]
NIH National Institute of Allergy and Infectious Diseases [NIAID]
NIH Chemical Genomics Center [NCGC]
Assay Provider: Xinzhuan Su, NIAID
Plasmodium falciparum is a virulent malarial parasite that kills 1-2 million people worldwide each year. Transmitted by mosquitoes, the sporozoite form of the parasite enters the blood stream to infect hepatocytes, where they become merozoites that infect red blood cells (erythrocytes). Within erythrocytes, merozoites begin a […] cycle of growth and division, after which the parasite is released to infect new red blood cells. Gametocytes, which form within erythrocytes as well, circulate in the bloodstream and are ingested by the mosquito, thereby completing the life cycle. To profile malarial isolates for differential chemical responses and to identify inhibitors of malarial growth, an assay that measures P. falciparum growth and replication within erythrocytes was employed. This assay uses a DNA binding fluorescent dye (SYBR Green) to detect parasite DNA following cell lysis. Because mature erythrocytes lack DNA, only Plasmodium-derived DNA is detected. The P. falciparum line Dd2, derived from a malarial isolate from […], was used.
NCGC Assay Protocol Summary:
The SYBR Green viability assay was adapted from a method described previously (Plouffe et al., 2008). For screening 3 ul culture medium was dispensed into 1536 well black clear bottom plates (Aurora Biotechnologies) using a Multidrop Combi (Thermo Fisher Scientific Inc.), 23 nL compounds in DMSO were added by a pin tool (Kalypsys), and 5 ul of erythrocytes infected with P. falciparum line Dd2 (0.3% parasitemia, 2.5% hematocrit final concentration) were added. The plates were incubated at 37 C in a humidified incubator in 5% CO2 for 72 h, and 2 ul lysis buffer (20 mM Tris HCl, 10 mM EDTA, […]% saponin, 1.6% triton X, 10X SYBR Green I supplied as 10,000X […] by Invitrogen) was added to each well. The plates were mixed for 25 sec with gentle shaking and incubated overnight at room temperature in the dark. The following morning, fluorescence intensity at 485(14) nm excitation and 535(25) nm emission wavelengths was measured on an EnVision (Perkin Elmer) plate reader. Plate reads were normalized relative to the control inhibitor (0.29 uM artemisinin) and vehicle (DMSO) wells present on each plate and then corrected by an algorithm using vehicle-only control plates at the beginning and end of the compound plate stack.
Plouffe D, Brinker A, McNamara C, Henson K, Kato N, Kuhen K, Nagle A, Adrian F, Matzen JT, Anderson P, Nam TG, Gray NS, Chatterjee A, Janes J, Yan SF, Trager R, Caldwell JS, Schultz PG, Zhou Y, Winzeler EA. […] Proc Natl Acad Sci U S A. 2008, 105(26), pp 9059-64.
Potency is the fitted concentration of half-maximal effect.

Row | Compound | Potency | activity change, negative = inhibition
1 | O=S(=O)(c1cccc2c(Cl)cccc12)N1CCCNCC1 | 4.47 µM (active) | 
2 | CCCCCCC/C=C\CCCCCCCCC(=O)O |  | 6.16% (inactive)
3 | O=C1C2C=CC=CC2=NC(=S)N1CCN1CCC(=C(c2ccc(F)cc2)c2ccc(F)cc2)CC1 (stereo not given) |  | -14.4% (inactive)
4 | N#C/C(=C\c1ccc(O)c(O)c1)C(=O)NCCc1ccccc1 | 11.2 µM (active) | 
5 | c1ccc(CN2CCC3(CCCc4ccccc43)CC2)cc1 | 11.2 µM (active) | 
6 | C=CC1(C)CC(=O)C2(O)C(C)(O1)C(OC(C)=O)C(O)C1C(C)(C)CCC(O)C12C (stereo not given) |  | -14.6% (inactive)
7 | CCCCCCCCCCCCCCSCC(=O)O |  | -0.0922% (inactive)
8 | CC(N)(Cc1ccc(O)cc1)C(=O)O (stereo not given) |  | 8.52% (inactive)
9 | CCCc1c(-c2ccc(O)cc2)nn(-c2ccc(O)cc2)c1-c1ccc(O)cc1 |  | -22.2% (inactive)
10 | COC(=O)C(N)Cc1ccc(Cl)cc1 (stereo not given) |  | 3.09% (inactive)
11 | Oc1cc2c(cc1O)C(c1ccccc1)CNCC2 (stereo not given) |  | -11.2% (inactive)
12 | CCC(=O)N1CCN(C(=O)c2ccccc2)CC1 |  | 0.407% (inactive)
13 | Cc1cccc(C(=O)NCN2CCN(c3ccccc3C#N)CC2)c1 |  | -19.4% (inactive)
14 | CC(=O)/C(C)=N/O |  | -0.376% (inactive)
15 | CC(=O)NCCc1c[nH]c2ccc(O)cc12 |  | 0.609% (inactive)
16 | NC1(C(=O)O)CCCCC1 |  | 0.88% (inactive)
17 | Cn1c(=O)c2[nH]c(C3CCCC3)nc2n(C)c1=O |  | 2.28% (inactive)
18 | O=c1[nH]c(=O)c2nc3ccccc3nc2[nH]1 |  | -25.9% (inactive)
19 | N=S(=O)(O)Cc1noc2ccccc12 |  | 0.831% (inactive)
20 | CC1C(=O)N(C)C(=O)c2nc[nH]c21 (stereo not given) |  | 3.15% (inactive)

Row | Compound | Potency | activity change, negative = inhibition
21 | CCN(c1nc(N)c(C(=O)N=C(N)N)nc1Cl)C(C)C |  | -22.9% (inactive)
22 | O=c1[nH]c2cc(Cl)ccc2c(O)c1-c1ccc(Oc2ccccc2)cc1 |  | -5.5% (inactive)
23 | CO/N=C(\C(=O)N[C@@H]1C(=O)N2C(C(=O)O)=C(CSc3nc(=O)c(O)nn3C)CSC12)c1csc(N)n1 (stereo not given in full) |  | -20.7% (inactive)
24 | O=c1onc2cnc3ccccc3n12 |  | -3.96% (inactive)
25 | CCCC[C@@]1(C2CCCC2)Cc2cc(OCC(=O)O)c(Cl)c(Cl)c2C1=O |  | -18.6% (inactive)
26 | O=C(O)C1CCCNC1 (stereo not given) |  | 0.541% (inactive)
27 | N[C@@H](CCC(=O)N[C@H](CSN=O)C(=O)NCC(=O)O)C(=O)O |  | -10.3% (inactive)
28 | CCn1c(=O)[nH]c2cc(Cl)c(Cl)cc21 |  | 1.91% (inactive)
29 | NCCC1CCCC(CCN)N1 (stereo not given) |  | 0.0084% (inactive)
30 | NCCCCN |  | 3.6% (inactive)
31 | N=C(N)SCCN |  | 6.43% (inactive)
32 | CC(=O)[C@H]1CCC2C3CC=C4C[C@@H](OS(=O)(=O)O)CC[C@]4(C)C3CC[C@@]21C (stereo not given in full) |  | -10.1% (inactive)
33 | CNC(=O)c1cc2c(cn1)[nH]c1ccccc12 |  | -25.8% (inactive)
34 | CSC(N)=NCCC[C@H](N)C(=O)O |  | 2.03% (inactive)
35 | COc1ccc(-c2ccc(N)[n+](CCCC(=O)O)n2)cc1 |  | 6.06% (inactive)
36 | N=C(N)c1ccc(N)cc1 |  | -3.58% (inactive)
37 | CNCCNS(=O)(=O)c1cccc2cnccc12 |  | -10.2% (inactive)
38 | CCCCCCCCCCC/C=C\C(C)(C)/C=C\CCCC(=O)O |  | -4.56% (inactive)
39 | N[C@@H](Cc1ccc(F)cc1)C(=O)O |  | -11.9% (inactive)
40 | N[C@H](C(=O)O)[C@H]1C[C@@H]1C(=O)O |  | 7.61% (inactive)
